Measurements reported in PubChem BioAssay AID778 (Sanford-Burnham Center for Chemical Genomics, 2007).
The whole screen tested about 96,000 compounds, of which about 20,000 (21%) were called active. A selection follows. Values without a mark were called inactive.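 The calls were made as follows: active = CYP2C19 inhibition above a set limit at 5 µM in the primary screen (cut at about 50% in these data); inactive = the rest.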

molecular target: Cytochrome P450 2C19 (Homo sapiens) (UniProt P33261); test: blockers of cytochrome P450 2C19 activity – biochemical, luminescence, ADME assay, primary screen (AID 778); settings: CYP2C19 Supersomes, luciferin-H EGE luminescence, 30 min; at 5 µM; stronger effect = higher value;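 also: plate controls were negative control wells for no effect and 2.5 mM tranylcypromine positive control for full effect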
Sequence (P33261 whole entry, looked up): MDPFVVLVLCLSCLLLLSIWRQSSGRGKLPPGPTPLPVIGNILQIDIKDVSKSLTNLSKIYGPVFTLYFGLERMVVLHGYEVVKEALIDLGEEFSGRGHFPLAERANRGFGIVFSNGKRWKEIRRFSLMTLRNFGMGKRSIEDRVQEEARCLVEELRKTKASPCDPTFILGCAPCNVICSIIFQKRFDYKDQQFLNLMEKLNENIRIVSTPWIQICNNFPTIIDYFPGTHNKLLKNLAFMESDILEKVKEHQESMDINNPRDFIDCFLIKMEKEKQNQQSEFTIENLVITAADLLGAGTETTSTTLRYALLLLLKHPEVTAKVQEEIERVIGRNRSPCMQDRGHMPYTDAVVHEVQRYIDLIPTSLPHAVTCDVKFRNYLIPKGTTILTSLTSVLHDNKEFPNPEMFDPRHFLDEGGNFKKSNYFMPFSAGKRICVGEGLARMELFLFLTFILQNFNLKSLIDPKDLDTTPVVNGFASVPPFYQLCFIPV

Point of comparison: `COc1ccc(N2C(=O)CC(N3CCC(C(N)=O)CC3)C2=O)cc1` (centres undefined), inhibition -28.9%. Against it:
- CCn1c(COc2cccc(OC)c2)nnc1SCC(=O)N1CCOCC1 — higher, 9.6%
- CC1(C)Cc2ccccc2-c2nc(CN3CCOCC3)[nH]c(=O)c21 — higher, 9.2%
- COC(=O)Nc1ncc(CN2CCCCC2)s1 — higher, -1.3%
- Cc1cc(C)c(C#N)c(SCc2ccccc2C(=O)O)n1 — higher, -6%
- Cc1cc(C)c(C#N)c(SCc2[nH]nc3c2C(c2ccccc2)C(C#N)=C(N)O3)n1 (centres undefined) — higher, -13.6%
- CC(CO)N1CCS(=O)(=O)CC1 (centres undefined) — higher, -1.3%
- O=C(c1ccc(Cl)cc1)c1cnc(Nc2ccccc2)s1 — higher, -10.7%
- CCCOC(=O)Nc1ccccc1C(N)=O — higher, 5.8%
- C=CCn1c(SCC(=O)c2c(N)n(C)c(=O)n(C)c2=O)nc2sc(CC)cc2c1=O — higher, 1.3%
- CSCCC(NC(=O)COc1ccccc1)C(=O)OCC(=O)c1cc2ccccc2o1 (centres undefined) — higher, 28.3%
- COc1ccc(CN2CCn3ncc(C(=O)Nc4ccc(Cl)cc4Cl)c3C2=O)cc1 — higher, -8.8%
- O=C(COC(=O)CCc1c[nH]c(=O)[nH]1)Nc1ccccc1Cl — higher, -10%
- O=C(O)CSCNC(=O)CC12CC3CC(CC(C3)C1)C2 — higher, 11.3%
- O=C(C(NS(=O)(=O)c1cccc2nsnc12)c1ccccc1)N1CCN(c2ccccn2)CC1 (centres undefined) — higher, 35.6%
- O=C(O)c1ccc(NS(=O)(=O)c2cccc3nsnc23)cc1 — higher, 2%
- CC(C)c1nc2ccc(C(=O)O)cc2[nH]1 — higher, 12.1%
- CC(C)(C)c1cc(=O)n2c(nc3ccccc32)[nH]1 — higher, 12.3%
- C/C(=N\NC(=O)c1ccccc1C)c1ccc(N2CCOCC2)cc1 — higher, 3.2%
- Cc1cccc(-n2nc3c(c2NC(=O)c2ccc(Br)o2)CSC3)c1C — higher, -0.9%
- O=C1CCC(=O)N1CCOP1(=O)COc2ccccc2OC1 — higher, -14.7%
- CN=C1SC(C(=O)O)CC(=O)N1C (centres undefined) — higher, -3.4%
- COC(=O)c1ccc(NC(=O)CSc2nnc(Cc3cccn3C)n2-c2ccc(F)cc2)cc1 — higher, 22.5%
- Cc1ccc(C)c(NC(=O)CSc2nnc(Cc3cccn3C)n2-c2ccc(F)cc2)c1 — higher, 15.6%
- Cc1nnc(SCC(=O)N/N=C/c2cn(-c3ccccc3)nc2-c2ccc(F)cc2)n1-c1ccccc1 — higher, 3.9%
- COc1ccc(-n2c(Cc3cccn3C)nnc2SCC(=O)Nc2cc(C)cc(C)c2)cc1 — higher, 20.6%
- CC1(C)CC(=O)C=C(NCc2ccncc2)C1 — higher, 31.5%
- CCN(CC)C(=O)CSc1nnc(C2CCCCC2)o1 — higher, 8.6%
- CCCC(=O)Nc1ccc2c(c1)nc1n2CCSC1 — higher, -2.8%
- COc1cccc(OC)c1C(=O)Nc1ccc(N2CCCCC2)cc1 — higher, -3.6%
- Cc1ccc(OCC(=O)Nn2cnc3ccccc32)cc1 — higher, 17.2%
- Cc1ccc2nc(-c3ccccc3)cc(C(=O)O)c2c1 — higher, -3.4%
- O=C(C1=C(O)C(=O)N(c2ncccn2)C1c1cccs1)c1ccco1 (centres undefined) — higher, 1.3%
- CCC(=O)c1ccc(OCC(O)CN2CCN(c3cccc(C(F)(F)F)c3)CC2)cc1 (centres undefined) — higher, 25.5%
- Cn1nc(C(F)(F)F)c2cc(NC(=O)OCC(C)(C)C)sc21 — higher, 34.6%
- COc1ccc(Nc2cc(=O)oc3ccccc23)cc1 — higher, 17.7%
- Cc1ccc(NC(=O)C2CCCN(S(=O)(=O)c3c(C)noc3C)C2)c(C)c1 (centres undefined) — higher, 11.2%
- CCOC(=O)C1CCN(C(=O)C2CCN(S(=O)(=O)c3c(C)noc3C)CC2)CC1 — higher, 14.7%
- Cc1noc(/C=C/N(C)C)c1S(=O)(=O)N1CCCC(C(=O)NCc2ccco2)C1 (centres undefined) — higher, 39.6%
- CCOc1ccccc1NC(=O)C1CCN(S(=O)(=O)c2c(C)nn(C)c2C)CC1 — higher, 44.7%
- COc1ccc(N2CCN(Cc3cc(=O)oc4ccc5ccccc5c34)CC2)cc1 — higher, 12.4%
- Fc1ccc(N2CCN(Cc3cnc(Oc4ccc(Br)cc4)s3)CC2)cc1 — higher, 2.8%
- Cc1ccc(Cl)cc1NC(=O)COC(=O)C1CCCCC1 — higher, 32.1%
- CCc1ccc(N2CC(C(=O)NC3=NCCS3)CC2=O)cc1 (centres undefined) — higher, -1.1%
- CCCOc1ccc(N2CC(C(=O)Nc3ccccn3)CC2=O)cc1 (centres undefined) — higher, -18.5%
- CN(C)C(=O)c1cc(Br)ccc1Cl — higher, 4%
- CCOc1cccc(/C(O)=C2/C(=O)C(=O)N(CCOC)C2c2ccncc2)c1 (centres undefined) — higher, -18.2%
- COc1ccc(C(=O)Nc2ccc(S(=O)(=O)NC(C)C)cc2)cc1 — higher, 42.9%
- COC(=O)CNS(=O)(=O)c1ccc(OC)cc1 — higher, 10.3%
- Cc1nc(-c2ccccc2)sc1-c1nc(-c2ccccc2)ncc1S(=O)(=O)c1ccccc1 — higher, 5.1%
- CC(C)NS(=O)(=O)c1ccc(CCC(=O)N2CCOCC2)cc1 — higher, 14.2%
- CC(=O)OC(C(=O)NC1CCCCC1)c1ccccc1 (centres undefined) — higher, 20.2%
- O=C(OC(C(=O)NC1CCCC1)c1ccc(F)cc1)c1ccno1 (centres undefined) — higher, 8.1%
- Cc1nc2c(c(=O)n1Cc1ccco1)c1nc3ccccc3nc1n2Cc1ccccc1 — higher, 3%
- CCn1c(C)nc2c1C(=O)c1ccccc1C2=O — higher, -8.5%
- CCC(C)N1C(=O)S/C(=C/c2ccc(Sc3nc4ccccc4[nH]3)o2)C1=O (centres undefined) — higher, 43.3%
- CC(C)Cc1oc(C(=O)O)cc1CN — higher, 4.2%
- CC1OC2C(OC1C)N(S(C)(=O)=O)CCN2S(C)(=O)=O (centres undefined) — higher, -4.8%
- Cc1ccc(CCN2CC(C(=O)O)CC2=O)cc1 (centres undefined) — higher, -0.5%
- Cc1ccc(CNC(=O)C2CC(=O)N(C3CCCCCCC3)C2)cc1 (centres undefined) — higher, -2.5%
- Cc1ccc(C(=O)NC2CCN(C(=O)N3CCOCC3)CC2)cc1 — higher, -1.3%
- O=C(NC1CCCCC1)c1ccc(CNc2c(N3CCOCC3)c(=O)c2=O)cc1 — higher, 9.7%
- COc1ccc(NC(=O)C(NC(C)=O)C(=O)NCc2ccccc2Cl)cc1 (centres undefined) — higher, 12.9%
- COc1ncnc2c1N=C1CC(C)(C)CC(N)=C1S2 — higher, 4.5%
- O=c1[nH]nc(Cc2ccccn2)c2ccccc12 — higher, -0.8%
- CCCC1C(c2ccccc2)C(C#N)(C#N)C2(C#N)CC1(N)NC2=O (centres undefined) — higher, 5%
- O=C(O)c1ccccc1NC(=S)NC(NC(=O)c1ccccc1[N+](=O)[O-])C(Cl)(Cl)Cl (centres undefined) — higher, 2%
- CC1(C)N=C(c2ccccn2)C(C)(C)N1O — higher, 29.9%
- COc1ccc(NC(=O)Nc2ccc3nsnc3c2)cc1 — higher, 20.3%
- COc1cccc(N2C(=O)C3CCCN3C2c2ccc(F)cc2)c1 (centres undefined) — higher, -0.1%
- Cc1cc(NS(=O)(=O)c2ccccc2)no1 — higher, -16.4%
- O=C(/C=C/c1ccco1)Nc1cccc(-c2nc3ccccc3[nH]2)c1 — higher, 47.9%
- Cc1ccc(C)c(S(=O)(=O)n2cnc3ccccc32)c1 — higher, -11.2%
- CC(=O)c1ccc2c(ccc3ccccc32)c1 — higher, 35%
- O=C(c1cccc2ccccc12)N1CCN(c2ccccc2F)CC1 — higher, 35.4%
- Cc1cc(-n2nc(C)cc2C)n2nc(C)c(-c3ccccc3)c2n1 — higher, 21.4%

In the case of `CCOC(=O)C1Cn2c(nc3c(c2=O)C(C)(CC)Cc2ccccc2-3)S1` (centres undefined), the inhibition is reported as 97.8% (active).
`Cc1cc(C)c(C#N)c(SCc2ccc3c(c2)OCO3)n1` was tested, and the inhibition was 96.5% (active).
`Cc1cc2c(=O)n(C)c(SCC(=O)c3cc4ccccc4o3)nc2s1` was tested, and the inhibition was 85.9% (active).
In the case of `O=C(C(NS(=O)(=O)c1cccc2nsnc12)c1ccccc1)N1CCN(c2ccccc2)CC1` (centres undefined), the inhibition is reported as 86.3% (active).
`Cn1cccc1Cc1nnc(SCC(=O)NCCc2ccccc2)n1-c1ccc(F)cc1` was tested, and the inhibition was 59.6% (active).
For `COc1ccccc1NC(=O)CSc1nnc(Cc2cccn2C)n1-c1ccc(F)cc1`, the inhibition was 66.3% (active).
For `Cn1cccc1Cc1nnc(SCC(=O)NCc2ccc3c(c2)OCO3)n1CCc1ccccc1`, the inhibition was 88.3% (active).
With `COc1ccc(-c2cc(C(=O)n3cnc4ccccc43)c3ccccc3n2)cc1` the inhibition was 74.8% (active).
For `CCC(=O)OCc1c(C(F)(F)F)nn(C)c1Oc1cccc(C(F)(F)F)c1`, the inhibition was 57.7% (active).
With `CCOc1ccc(OCC)c(NC(=O)C2CCN(S(=O)(=O)c3c(C)noc3C)CC2)c1` the inhibition was 54.5% (active).
`Cc1noc(C)c1S(=O)(=O)N1CCCC(C(=O)Nc2nccs2)C1` (centres undefined) was tested, and the inhibition was 78.8% (active).
`COc1ccc(N2CCN(Cc3ccc(Br)s3)CC2)cc1` was tested, and the inhibition was 96.1% (active).
With `C=CCSC1=C(C#N)C(c2cc(Br)c(O)c(OC)c2)CC(=O)N1` (centres undefined) the inhibition was 67.5% (active).
`CC(C)c1ccc(N2CC(C(=O)Nc3nccs3)CC2=O)cc1` (centres undefined) was tested, and the inhibition was 59.1% (active).
With `CO/N=C(/CS(=O)(=O)c1ccc(Br)cc1)c1ccc(OC)cc1` the inhibition was 100% (active).
In the case of `Cn1c(C(=O)OC(C(=O)NC2CCCCC2)c2ccccn2)cc2sccc21` (centres undefined), the inhibition is reported as 67.2% (active).
In the case of `Cc1nc2ccccc2c(=O)n1CCCn1ccnc1`, the inhibition is reported as 50.8% (active).
With `CCc1ccc(CNC(=O)C2CC(=O)N(CCc3ccc(C)cc3)C2)cc1` (centres undefined) the inhibition was 54.2% (active).
With `O=C1OC(NC(=O)c2ccccc2)C(N2CCOCC2)=C1Cl` (centres undefined) the inhibition was 52.8% (active).
`CN(CCc1ccccn1)S(=O)(=O)c1ccc2c3c(cccc13)C(=O)N2` was tested, and the inhibition was 93.6% (active).
In the case of `O=S(=O)(Nc1ccc2nc(-c3ccco3)[nH]c2c1)c1ccccc1`, the inhibition is reported as 92.4% (active).
In the case of `Cc1ccc(C)c(NS(=O)(=O)c2cc(Br)cnc2N)c1`, the inhibition is reported as 61.5% (active).
For `COc1c(C(=O)N2CCCC2)ccc2ccccc12`, the inhibition was 53% (active).
